In PubChem BioAssay (Tox21):
Results filed as inconclusive are left out. Entries that show only a call come without a potency. The source made the active and inactive calls. Unless noted, calls come from the whole dose curve; as a rule, active = well fitted curve in the direction sought with a large enough effect in the repeat runs; inconclusive = weak or mixed curves; inactive = no such curve, though single readings can be large; an effect the other way counts as inactive or inconclusive.

Experiments:
[1] = qHTS assay for small molecules that induce genotoxicity in human embryonic kidney cells expressing luciferase-tagged ATAD5 (AID 651632); note: nearly all actives have a fitted effect of over 15% in size
Summary of the method: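 Quantitative HTS in HEK293T expressing luciferase-tagged ATAD5, whose levels rise upon DNA damage. Exposure ran 16 hr at 37C and 5% CO2, with luminescence read 30 min after Amplite addition at room temperature.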

[2] = qHTS assay for small molecule agonists of the p53 signaling pathway - cell viability (AID 651633; calls by dose curve;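 note: p53RE-bla HCT reporter cells with a stable beta-lactamase p53 reporter; series mostly up to about 83 µM; nearly all actives have a fitted effect of over 30% in size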)
Summary of the method: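 p53RE-bla cells, seeded at 4,000 per well and rested 5 h at 37 C/5% CO2, received compounds in DMSO for 16 h at 37 C. CellTiter-Glo was then added, and luminescence was read after 30 min at room temperature to gauge cytotoxicity.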

[3] = qHTS assay for small molecules that induce genotoxicity in human embryonic kidney cells expressing luciferase-tagged ATAD5 - cell viability (AID 651634; calls by dose curve; note: nearly all actives have a fitted effect of over 25% in size)
Summary of the method: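 After 15.5 hr incubation with compound at 37C, 5% CO2, HEK293T ATAD5-luciferase cells received CellTiter-Fluor reagent; fluorescence intensity was quantified following 30 min at 37C.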

[4] = qHTS assay for small molecule disruptors of the mitochondrial membrane potential - cell viability (AID 720634; calls by dose curve;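 note: human HepG2 liver cancer cells; series mostly up to about 83 µM; nearly all actives have a fitted effect of over 20% in size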)
Summary of the method: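 ATP-based luminescent viability readout (CellTiter-Glo, 30 min, room temperature) in HepG2 cells multiplexed with the m-MPI membrane potential dye; compound exposure lasted 1 hr at 37 C.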

[5] = qHTS assay for small molecule disruptors of the mitochondrial membrane potential (AID 720635)
Summary of the method: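 HepG2 cells (2,000/well) attached overnight at 37C, then took compound for 1 hr at 37C, 5% CO2. Mito-MPS dye was added for 30 min; fluorescence was read at 490/535 nm (monomers) and 540/590 nm (aggregates).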

[6] = qHTS assay to test for compound auto fluorescence at 590 nm (red) in HepG2 cells (AID 720674)
Summary of the method: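 Compound auto-fluorescence is scored relative to Rose Bengal sodium, measured at 540/590 nm in live HepG2 cultures after 1 hr compound contact (37 C, 5% CO2).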

[7] = qHTS assay to test for compound auto fluorescence at 535 nm (green) in HepG2 cells (AID 720675)
[8] = qHTS assay to test for compound auto fluorescence at 460 nm (blue) in HEK293 cells (AID 720678)
Summary of the method: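 HEK293, 2,000 cells/well, 10% dialyzed FBS; attach 4-5 hr 37C; pin compound or DMSO; o/n 37C/5% CO2; fluorescence 405/460 nm; triamterene-equivalent units.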

[9] = qHTS assay to test for compound auto fluorescence at 590 nm (red) in HEK293 cells (AID 720679)
Summary of the method: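 Intensity at 540nm excitation and 590nm emission is reported as Rose Bengal sodium-equivalent autofluorescence. Measurements followed overnight exposure (37C, 5% CO2) of HEK293 cells, 2,000 per well, to 23 nL compound.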

[10] = qHTS assay to test for compound auto fluorescence at 535 nm (green) in HEK293 cells (AID 720680)
[11] = qHTS assay to test for compound auto fluorescence at 460 nm (blue) in HEK293 cell free culture (AID 720681)
Summary of the method: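 Test compounds were pinned into cell-free culture medium (DMEM with 10% FBS) and fluorescence was read directly at Ex/Em 405/460 nm. Signals were expressed as fluorescence equivalents of triamterene, with DMSO vehicle as control.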

[12] = qHTS assay to test for compound auto fluorescence at 535 nm (green) in HEK293 cell free culture (AID 720682)
Summary of the method: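 Measurement is a direct plate read of green fluorescence (485 nm in, 535 nm out) after compound addition to serum-supplemented DMEM lacking cells, with fluorescein used to express intensities.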

[13] = qHTS assay to test for compound auto fluorescence at 590 nm (red) in HEK293 cell free culture (AID 720683)
Summary of the method: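 Tox21 10K library compounds were pinned into cell-free DMEM with 10% FBS and fluorescence was read at excitation 540 nm. Activity is expressed as Rose Bengal sodium equivalency.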

[14] = qHTS assay to test for compound auto fluorescence at 590 nm (red) in HepG2 cell free culture (AID 720684)
Summary of the method: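 Ex 540 / Em 590 nm read of compound in cell-free MEM (10% FBS). Rose Bengal sodium reference.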

[15] = qHTS assay to test for compound auto fluorescence at 460 nm (blue) in HepG2 cell free culture (AID 720685)
Summary of the method: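 Cell-free plates of MEM plus 10% FBS received 23 nL compound or DMSO vehicle; blue-channel (405/460 nm) intensity scored against triamterene as reference fluorophore.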

[16] = qHTS assay to test for compound auto fluorescence at 535 nm (green) in HepG2 cell free culture (AID 720686)
[17] = qHTS assay to test for compound auto fluorescence at 460 nm (blue) in HepG2 cells (AID 720687)
Summary of the method: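 Cells (2,000/well in MEM with 10% FBS) attached overnight at 37 C, then were exposed to compound or DMSO for 1 hr at 37 C, 5% CO2. Fluorescence read at Ex/Em 405/460 nm, expressed as triamterene-equivalent signal.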

[18] = target: Glucocorticoid receptor (Homo sapiens) (UniProt P04150); test: qHTS assay to identify small molecule agonists of the glucocorticoid receptor (GR) signaling pathway (AID 720691; active = well fitted activation curve with a large enough effect in the signal ratio in the repeat runs, not every such curve was filed as active; the % refers to the signal ratio)
Glucocorticoid receptor (Homo sapiens), sequence (P04150 whole entry, looked up): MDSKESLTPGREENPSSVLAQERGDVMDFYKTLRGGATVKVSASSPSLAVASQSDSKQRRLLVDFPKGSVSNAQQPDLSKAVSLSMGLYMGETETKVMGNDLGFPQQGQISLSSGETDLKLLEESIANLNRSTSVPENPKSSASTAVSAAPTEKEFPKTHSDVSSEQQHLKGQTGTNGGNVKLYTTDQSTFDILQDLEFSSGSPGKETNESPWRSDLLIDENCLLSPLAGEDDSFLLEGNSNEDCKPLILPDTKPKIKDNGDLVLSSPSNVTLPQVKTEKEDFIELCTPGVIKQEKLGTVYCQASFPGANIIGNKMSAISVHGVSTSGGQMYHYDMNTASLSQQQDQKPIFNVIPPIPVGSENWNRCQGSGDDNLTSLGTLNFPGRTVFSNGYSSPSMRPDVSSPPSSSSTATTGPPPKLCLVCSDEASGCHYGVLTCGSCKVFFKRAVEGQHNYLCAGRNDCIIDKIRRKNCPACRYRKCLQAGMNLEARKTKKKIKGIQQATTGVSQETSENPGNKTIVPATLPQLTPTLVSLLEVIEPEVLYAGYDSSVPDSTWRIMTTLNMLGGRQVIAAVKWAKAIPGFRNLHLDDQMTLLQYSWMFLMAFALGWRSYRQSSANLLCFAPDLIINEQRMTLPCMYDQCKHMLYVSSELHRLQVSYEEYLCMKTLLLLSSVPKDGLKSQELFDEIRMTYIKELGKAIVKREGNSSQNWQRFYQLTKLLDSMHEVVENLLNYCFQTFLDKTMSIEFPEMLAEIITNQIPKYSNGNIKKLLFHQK
Summary of the method: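 Cells: GR-bla HeLa, endogenous GR with stably integrated GRE-beta-lactamase reporter. Treatment 18 h, 37 C, compounds delivered in DMSO. Detection via LiveBLAzer B/G FRET substrate, 2 h RT, fluorescence intensity.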

[19] = target: Glucocorticoid receptor (Homo sapiens) (UniProt P04150); test: qHTS assay to identify small molecule antagonists of the glucocorticoid receptor (GR) signaling pathway (AID 720692; active = well fitted inhibition curve with a large enough effect in the signal ratio in the repeat runs, not every such curve was filed as active; the % refers to the signal ratio)
Summary of the method: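 Quantitative HTS in antagonist format: HeLa cells expressing endogenous GR and a stably integrated GRE-bla reporter, stimulated with 5 nM dexamethasone (final) alongside test compounds for 18 h.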

[20] = qHTS assay to identify small molecule antagonists of the glucocorticoid receptor (GR) signaling pathway - cell viability counter screen (AID 720693); note: nearly all actives have a fitted effect of over 55% in size
[21] = qHTS assay for identifying genotoxic compounds that show differential cytotoxicity against isogenic chicken DT40 cell lines with known DNA damage response pathways - wild type cell line (AID 743012); note: nearly all actives have a fitted effect of over 60% in size; note: potency is the fitted concentration of half-maximal effect
Summary of the method: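 Luminescent ATP viability signal (CellTiter-Glo, 30 min RT) recorded after wild type DT40 cells were incubated with compounds for 40 h at 37 C/5% CO2.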

[22] = qHTS assay to identify small molecule antagonists of the androgen receptor (AR) signaling pathway - cell viability counter screen (AID 743033; note: nearly all actives have a fitted effect of over 45% in size)
[23] = qHTS assay to identify small molecule antagonists of the androgen receptor (AR) signaling pathway using the MDA cell line - cell viability counter screen (AID 743041; note: nearly all actives have a fitted effect of over 45% in size)
Summary of the method: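 In this qHTS counter assay, fluorescence intensity after CellTiter-Fluor addition indicated viability of MDA-kb2 AR-luc cells given compounds and R1881 for 16 h at 37C.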

[24] = qHTS assay to identify small molecule antagonists of the thyroid receptor (TR) signaling pathway - cell viability counter screen (AID 743064); note: nearly all actives have a fitted effect of over 50% in size
Summary of the method: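 Compounds were tested on GH3.TRE-Luc cells in the presence of T3 at 1 nM final. Following 23.5 h at 37 °C, cell viability was quantified by CellTiter-Fluor.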

[25] = tested on: thyroid hormone receptor (rat, GH3 cells); test: qHTS assay to identify small molecule agonists of the thyroid receptor (TR) signaling pathway (AID 743066; calls by dose curve)
[26] = target: Estrogen receptor (Homo sapiens) (UniProt P03372); test: qHTS assay to identify small molecule antagonists of the estrogen receptor alpha (ER-alpha) signaling pathway (AID 743069; active = well fitted curve in the direction sought with a large enough effect in the signal ratio in the repeat runs, not every such curve was filed as active; the % refers to the signal ratio)
Estrogen receptor (Homo sapiens), sequence (P03372 whole entry, looked up): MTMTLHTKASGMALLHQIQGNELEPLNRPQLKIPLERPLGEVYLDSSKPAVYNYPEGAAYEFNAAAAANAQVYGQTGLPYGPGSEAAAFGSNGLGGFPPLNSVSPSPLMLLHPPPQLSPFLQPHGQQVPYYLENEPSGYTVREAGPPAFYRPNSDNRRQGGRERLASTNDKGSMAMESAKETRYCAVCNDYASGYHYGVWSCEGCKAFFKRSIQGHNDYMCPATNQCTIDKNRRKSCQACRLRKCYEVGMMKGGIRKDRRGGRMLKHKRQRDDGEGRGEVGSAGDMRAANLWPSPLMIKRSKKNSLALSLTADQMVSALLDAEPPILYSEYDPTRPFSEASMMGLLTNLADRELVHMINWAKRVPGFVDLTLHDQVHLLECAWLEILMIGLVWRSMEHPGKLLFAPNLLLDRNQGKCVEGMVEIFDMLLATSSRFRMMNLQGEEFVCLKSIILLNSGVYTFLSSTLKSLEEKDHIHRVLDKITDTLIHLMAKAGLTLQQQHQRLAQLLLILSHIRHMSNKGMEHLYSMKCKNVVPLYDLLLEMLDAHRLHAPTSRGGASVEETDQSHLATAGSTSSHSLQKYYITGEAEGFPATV
Summary of the method: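 A 17beta-estradiol challenge was applied right after compound transfer to ER-alpha-UAS-bla HEK293 cells previously kept in charcoal-stripped serum. Plates stood 18 hr at 37C and 5% CO2; fluorescence was read following 2 hr FRET substrate loading at room temperature.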

[27] = target: Estrogen receptor (Homo sapiens) (UniProt P03372); test: qHTS assay to identify small molecule agonists of the estrogen receptor alpha (ER-alpha) signaling pathway (AID 743075; calls by dose curve;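 note: HEK293 GripTite cells with ER-alpha and UAS-driven beta-lactamase reporter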)
[28] = target: Estrogen receptor (Homo sapiens) (UniProt P03372); test: qHTS assay to identify small molecule agonists of the estrogen receptor alpha (ER-alpha) signaling pathway using the BG1 cell line (AID 743079); note: nearly all actives have a fitted effect of over 20% in size
[29] = qHTS assay to identify small molecule antagonists of the estrogen receptor alpha (ER-alpha) signaling pathway using the BG1 cell line (AID 743080; calls by dose curve;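 note: BG1 cells stimulated with 17beta-estradiol alongside compound; series mostly up to about 70 µM; nearly all actives have a fitted effect of over 25% in size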)
Summary of the method: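 BG1Luc4E2, endogenous ER-alpha, 4xERE-luc; 5 d charcoal-stripped FBS, phenol red free; 24 h plating; cpd + 17beta-estradiol 21.5 h, 37 C/5% CO2; CellTiter-Fluor viability 30 min, then ONE-Glo luciferase 30 min RT.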

Aromatase (Homo sapiens) = Aromatase (Homo sapiens) (UniProt P11511); test: qHTS assay to identify aromatase inhibitors (AID 743083); note: series mostly up to about 70 µM; nearly all actives have a fitted effect of over 55% in size
Aromatase (Homo sapiens), sequence (P11511 whole entry, looked up): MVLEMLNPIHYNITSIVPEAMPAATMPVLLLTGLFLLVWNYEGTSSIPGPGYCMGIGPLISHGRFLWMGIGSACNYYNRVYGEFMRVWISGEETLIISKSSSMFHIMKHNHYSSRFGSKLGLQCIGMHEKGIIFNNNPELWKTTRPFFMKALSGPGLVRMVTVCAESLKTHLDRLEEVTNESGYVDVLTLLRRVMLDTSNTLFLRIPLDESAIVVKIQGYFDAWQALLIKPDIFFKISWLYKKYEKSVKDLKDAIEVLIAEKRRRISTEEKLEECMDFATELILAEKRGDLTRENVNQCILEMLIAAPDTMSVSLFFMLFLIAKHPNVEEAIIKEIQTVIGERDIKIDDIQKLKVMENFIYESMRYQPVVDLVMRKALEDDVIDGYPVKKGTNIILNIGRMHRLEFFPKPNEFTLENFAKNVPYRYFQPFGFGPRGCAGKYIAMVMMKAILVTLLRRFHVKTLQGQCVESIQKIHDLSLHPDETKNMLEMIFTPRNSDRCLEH

[30] = qHTS assay to identify aromatase inhibitors - cell viability counter screen (AID 743084);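 note: cells stimulated with testosterone during compound exposure; nearly all actives have a fitted effect of over 55% in size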
[31] = target: Aryl hydrocarbon receptor (Homo sapiens) (UniProt P35869); test: qHTS assay to identify small molecule that activate the aryl hydrocarbon receptor (AhR) signaling pathway (AID 743085);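 note: HG2L7.5c1 human HepG2 liver cells with stably integrated DRE-driven firefly reporter; series mostly up to about 70 µM; nearly all actives have a fitted effect of over 15% in size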
Aryl hydrocarbon receptor (Homo sapiens), sequence (P35869 whole entry, looked up): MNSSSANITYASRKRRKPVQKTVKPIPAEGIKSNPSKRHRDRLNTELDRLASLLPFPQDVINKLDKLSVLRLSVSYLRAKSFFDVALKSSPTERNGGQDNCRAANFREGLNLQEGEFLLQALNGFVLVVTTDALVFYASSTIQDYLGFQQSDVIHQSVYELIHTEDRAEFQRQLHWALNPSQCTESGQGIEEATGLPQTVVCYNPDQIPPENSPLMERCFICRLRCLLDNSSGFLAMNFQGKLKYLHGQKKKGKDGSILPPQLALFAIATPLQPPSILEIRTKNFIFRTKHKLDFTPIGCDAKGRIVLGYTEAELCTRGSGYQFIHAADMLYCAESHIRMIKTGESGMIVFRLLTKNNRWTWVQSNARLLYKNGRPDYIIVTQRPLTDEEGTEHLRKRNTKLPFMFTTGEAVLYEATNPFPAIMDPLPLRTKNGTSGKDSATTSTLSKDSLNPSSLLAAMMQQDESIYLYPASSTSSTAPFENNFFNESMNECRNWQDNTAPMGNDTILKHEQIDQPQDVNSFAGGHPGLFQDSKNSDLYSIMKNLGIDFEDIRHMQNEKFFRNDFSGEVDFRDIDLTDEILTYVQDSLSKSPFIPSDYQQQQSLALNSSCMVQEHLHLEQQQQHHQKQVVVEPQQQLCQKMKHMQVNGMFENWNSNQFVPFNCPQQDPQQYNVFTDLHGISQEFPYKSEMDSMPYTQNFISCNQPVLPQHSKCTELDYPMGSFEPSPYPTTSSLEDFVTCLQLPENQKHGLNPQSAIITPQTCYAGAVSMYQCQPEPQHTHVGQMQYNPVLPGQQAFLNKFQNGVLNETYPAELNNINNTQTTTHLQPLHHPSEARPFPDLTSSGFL
Summary of the method: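 24 h compound exposure, 37C, HepG2-derived HG2L7.5c1 cells with DRE-responsive luciferase. Readouts: fluorescence viability, then luminescence at room temperature after 30 min.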

[32] = qHTS assay to identify small molecule that activate the aryl hydrocarbon receptor (AhR) signaling pathway - cell viability counter screen (AID 743086);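 note: HepG2 liver cells carrying the AhR DRE luciferase reporter; series mostly up to about 70 µM; nearly all actives have a fitted effect of over 45% in size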
Summary of the method: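 HepG2-AhR-luc (HG2L7.5c1) cells, 4000/well, were preincubated 5 h at 37C, exposed to compound in qHTS format for 24 hr at 37C, then given CellTiter-Fluor for 30 min; viability was read as fluorescence in the reporter wells.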

[33] = qHTS assay for small molecule agonists of the p53 signaling pathway (AID 651631; calls by dose curve; note: nearly all actives have a fitted effect of over 15% in size)
Summary of the method: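 Quantitative high-throughput format: 4,000 p53RE-bla HCT-116 cells/well, 5 h pre-incubation, 16 h compound exposure at 37 °C, 2 h room-temperature substrate step, fluorescence intensity measured.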

[34] = qHTS assay for identifying genotoxic compounds that show differential cytotoxicity against isogenic chicken DT40 cell lines with known DNA damage response pathways - Rev3 mutant cell line (AID 743014); note: nearly all actives have a fitted effect of over 55% in size
[35] = qHTS assay for identifying genotoxic compounds that show differential cytotoxicity against isogenic chicken DT40 cell lines with known DNA damage response pathways - Rad54/Ku70 mutant cell line (AID 743015); note: nearly all actives have a fitted effect of over 60% in size
[36] = qHTS assay to identify small molecule antagonists of the thyroid receptor (TR) signaling pathway (AID 743065)
Summary of the method: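 GH3.TRE-Luc rat pituitary cells carrying two TR response elements driving luciferase were plated for 4 h, given compound plus 1 nM T3 (final), and incubated 23.5 h at 37 C. ONE-Glo luminescence measured reporter inhibition; CellTiter-Fluor fluorescence tracked cytotoxicity.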

[37] = target: Peroxisome proliferator-activated receptor gamma (Homo sapiens) (UniProt P37231); test: qHTS assay to identify small molecule agonists of the peroxisome proliferator-activated receptor gamma (PPARg) signaling pathway (AID 743094; active = well fitted activation curve with a large enough effect in the signal ratio in the repeat runs, not every such curve was filed as active; the % refers to the signal ratio)
Peroxisome proliferator-activated receptor gamma (Homo sapiens), sequence (P37231 whole entry, looked up): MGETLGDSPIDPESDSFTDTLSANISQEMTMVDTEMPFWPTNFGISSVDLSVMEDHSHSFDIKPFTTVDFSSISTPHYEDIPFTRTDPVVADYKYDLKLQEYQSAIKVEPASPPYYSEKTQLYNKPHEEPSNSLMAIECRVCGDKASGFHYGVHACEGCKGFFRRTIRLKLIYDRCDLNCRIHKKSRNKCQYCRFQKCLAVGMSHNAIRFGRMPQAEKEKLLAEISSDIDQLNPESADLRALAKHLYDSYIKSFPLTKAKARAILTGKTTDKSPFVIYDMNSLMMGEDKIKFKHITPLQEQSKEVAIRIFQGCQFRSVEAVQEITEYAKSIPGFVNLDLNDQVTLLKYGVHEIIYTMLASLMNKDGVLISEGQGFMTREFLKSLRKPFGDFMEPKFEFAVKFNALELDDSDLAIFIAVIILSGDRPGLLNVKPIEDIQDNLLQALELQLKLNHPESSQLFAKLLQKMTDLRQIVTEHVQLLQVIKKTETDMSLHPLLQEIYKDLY
Summary of the method: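 Reporter activation was scored by fluorescence of cleaved LiveBLAzer B/G substrate (1 h, room temperature) in PPARg-bla HEK293H cells previously treated 17 h at 37C with DMSO-dissolved compounds.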

Question: What does the source list for Cc1ccc2c(c1)[C@]13CCCC[C@@H]1[C@H](C2)N(C)CC3?
Answer: outcome [1]: inactive; Potency [2]: inactive; Potency [3]: inactive; outcome [4]: inactive; Potency [5]: inactive; outcome [6]: inactive; outcome [7]: inactive; outcome [8]: inactive; outcome [9]: inactive; outcome [10]: inactive; outcome [11]: inactive; outcome [12]: inactive; outcome [13]: inactive; outcome [14]: inactive; outcome [15]: inactive; outcome [16]: inactive; outcome [17]: inactive; outcome [18]: inactive; Potency [19]: inactive; Potency [20]: inactive; Potency [21]: 26.6 µM (active); Potency [22]: inactive; outcome [23]: inactive; Potency [24]: inactive; outcome [25]: inactive; outcome [26]: inactive; Potency [27]: inactive; Potency [28]: inactive; outcome [29]: inactive; Potency (Aromatase (Homo sapiens)): inactive; outcome [30]: inactive; outcome [31]: inactive; Potency [32]: inactive

Question: For Clc1ccc([C@@H]2C[C@H]3CC[C@@H]2N3)cn1, which Potency [33] is on record?
Answer: The Potency was “inactive”.

Question: What about the outcome [1] of the same compound?
Answer: The outcome was “inactive”.

Question: What about the Potency [2] of the same compound?
Answer: The Potency was “inactive”.

Question: And the Potency [3]?
Answer: The Potency was “inactive”.

Question: And the outcome [4]?
Answer: Its outcome is “inactive”.

Question: And the outcome [6]?
Answer: Its outcome is “inactive”.

Question: What about the outcome [7] of the same compound?
Answer: Its outcome is “inactive”.

Question: And the outcome [8]?
Answer: The outcome was “inactive”.

Question: And the outcome [9]?
Answer: The outcome was “inactive”.

Question: And the outcome [10]?
Answer: Its outcome is “inactive”.

Question: What about the outcome [11] of the same compound?
Answer: Its outcome is “inactive”.

Question: And the outcome [12]?
Answer: The outcome was “inactive”.

Question: What about the outcome [13] of the same compound?
Answer: The outcome was “inactive”.

Question: And the outcome [14]?
Answer: Its outcome is “inactive”.

Question: What about the outcome [15] of the same compound?
Answer: The outcome was “inactive”.

Question: What about the outcome [16] of the same compound?
Answer: Its outcome is “inactive”.

Question: What about the outcome [17] of the same compound?
Answer: Its outcome is “inactive”.

Question: What about the Potency [20] of the same compound?
Answer: The Potency was “inactive”.

Question: And the Potency [21]?
Answer: Its Potency is “inactive”.

Question: And the Potency [34]?
Answer: Its Potency is “inactive”.

Question: And the Potency [35]?
Answer: Its Potency is “inactive”.

Question: What about the Potency [22] of the same compound?
Answer: The Potency was “inactive”.

Question: And the outcome [23]?
Answer: The outcome was “inactive”.

Question: What about the Potency [24] of the same compound?
Answer: Its Potency is “inactive”.

Question: And the Potency [36]?
Answer: The Potency was “inactive”.

Question: And the outcome [25]?
Answer: The outcome was “inactive”.

Question: And the outcome [26]?
Answer: Its outcome is “inactive”.

Question: And the Potency [27]?
Answer: The Potency was “inactive”.

Question: And the Potency [28]?
Answer: Its Potency is “inactive”.

Question: And the outcome [29]?
Answer: Its outcome is “inactive”.

Question: And the Potency (Aromatase (Homo sapiens))?
Answer: The Potency was “inactive”.

Question: And the outcome [30]?
Answer: Its outcome is “inactive”.

Question: And the outcome [31]?
Answer: Its outcome is “inactive”.

Question: What about the Potency [32] of the same compound?
Answer: The Potency was “inactive”.

Question: And the outcome [37]?
Answer: Its outcome is “inactive”.
